From PubChem BioAssay (Tox21)
Records with an inconclusive call do not appear. The source made the active and inactive calls. Unless noted, calls follow the shape of the full dose curve.

Assays:
[1] = Nuclear factor erythroid 2-related factor 2/antioxidant responsive element (Nrf2/ARE) small molecule agonists: qHTS cell viability counter screen in human keratinocytes (AID 1919968; active = well fitted curve in the direction sought with a large enough effect in the repeat runs; an effect the other way counts as inactive or inconclusive; also: nearly all actives have a fitted effect of over 55% in size)
In short: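 KeratinoSens cells (HaCaT keratinocytes stably carrying an ARE-luciferase reporter) were seeded at 1,500 cells/well and rested 5 h at 37 C/5% CO2. They were then exposed to compounds in DMSO for 23 h. Viability was read by CellTiter-Fluor fluorescence after 1 h.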

[2] = Nuclear factor erythroid 2-related factor 2/antioxidant responsive element (Nrf2/ARE) small molecule agonists: luciferase reporter gene qHTS assay in human keratinocytes (AID 1919969); also: nearly all actives have a fitted effect of over 35% in size
[3] = target: Gonadotropin-releasing hormone receptor (Homo sapiens) (UniProt P30968); assay: Human gonadotropin-releasing hormone receptor (GnRHR) small molecule agonists, calcium flux assay in GnRHR-HEK293 cells (AID 1920063); also: nearly all actives have a fitted effect of over 35% in size
Sequence of Gonadotropin-releasing hormone receptor (Homo sapiens) (P30968 whole entry, looked up): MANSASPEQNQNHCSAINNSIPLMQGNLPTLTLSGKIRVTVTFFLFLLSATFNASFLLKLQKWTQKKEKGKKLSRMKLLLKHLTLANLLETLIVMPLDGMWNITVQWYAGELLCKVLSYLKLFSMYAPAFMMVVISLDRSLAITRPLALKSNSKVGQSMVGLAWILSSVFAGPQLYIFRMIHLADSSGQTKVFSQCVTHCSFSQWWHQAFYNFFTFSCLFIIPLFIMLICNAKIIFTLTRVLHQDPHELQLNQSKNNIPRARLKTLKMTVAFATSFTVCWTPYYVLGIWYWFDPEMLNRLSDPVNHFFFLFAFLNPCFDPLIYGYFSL
In short: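 HEK293 cells stably expressing human GnRHR were plated 18 h at 37 °C, loaded with calcium dye 1 h at 37 °C, then given compound in agonist mode; fluorescence (Ex/Em 480/540) read kinetically for 3 min at 1 s intervals.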

[4] = target: KiSS-1 receptor (Homo sapiens) (UniProt Q969F8); assay: Human kisspeptin (KISS1R) small molecule agonists, calcium flux assay in KISS1R-HEK293 cells (AID 1920064; active = well fitted curve in the direction sought with a large enough effect in the repeat runs; an effect the other way counts as inactive or inconclusive)
Sequence of KiSS-1 receptor (Homo sapiens) (Q969F8 whole entry, looked up): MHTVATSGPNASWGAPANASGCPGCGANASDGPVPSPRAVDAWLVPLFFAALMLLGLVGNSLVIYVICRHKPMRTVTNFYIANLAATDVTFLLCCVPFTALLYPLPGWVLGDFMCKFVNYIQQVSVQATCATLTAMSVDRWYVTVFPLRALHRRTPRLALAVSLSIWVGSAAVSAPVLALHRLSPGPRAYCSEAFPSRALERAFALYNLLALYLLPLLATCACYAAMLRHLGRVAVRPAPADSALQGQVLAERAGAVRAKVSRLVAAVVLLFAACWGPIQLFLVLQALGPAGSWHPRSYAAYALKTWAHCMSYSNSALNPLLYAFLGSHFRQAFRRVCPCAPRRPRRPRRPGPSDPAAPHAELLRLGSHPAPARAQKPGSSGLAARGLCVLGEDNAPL
In short: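 HEK293 cells stably expressing human KISS1R were plated 18 h at 37 °C, loaded with calcium dye for 1 h at 37 °C, then given compound by pin tool. Fluorescence (Ex/Em 480/540) was read kinetically for 3 min.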

[5] = G protein-coupled receptor (GPCR) small molecule agonists, calcium flux assay: HEK293 wild type cell line counter screen (AID 1920065)
In short: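 Cells were plated and cultured 18 h at 37 C/5% CO2, then loaded with calcium dye for 1 h at 37 C. Compounds in DMSO were pin-transferred in agonist mode, and fluorescence (Ex/Em 480/540) was read kinetically for 3 min at 1 s intervals.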

[6] = p53 small molecule agonists, cell-based qHTS assay with human liver microsomes (AID 1963577)
In short: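 p53RE-bla cells, 4,000/well, compound added after 5 h, with human liver microsomes 0.5 mg/mL and NADPH 0.5 mg/mL final; 16 h at 37 C, then LiveBLAzer 2 h RT, fluorescence.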

[7] = p53 small molecule agonists, cell-based qHTS assay with rat liver microsomes (AID 1963578)
In short: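 p53RE-bla cells, 4,000/well, pre-incubated 5 h, then given compounds plus rat liver microsomes (0.5 mg/mL final) and NADPH (0.5 mg/mL final). Incubation 16 h at 37 C; beta-lactamase reporter read by LiveBLAzer fluorescence after 2 h at room temperature.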

[8] = p53 small molecule agonists, cell-based qHTS assay with human liver microsomes: qHTS cell viability counter screen (AID 1963579); also: nearly all actives have a fitted effect of over 45% in size
In short: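 p53RE-bla cells, 4,000/well, dosed 5 hours after plating, with human liver microsomes (0.5 mg/mL final) plus NADPH (0.5 mg/mL final), 16 hours at 37 C. Viability read as CellTiter-Glo luminescence after 30 min at room temperature.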

[9] = p53 small molecule agonists, cell-based qHTS assay with rat liver microsomes: qHTS cell viability counter screen (AID 1963580); also: nearly all actives have a fitted effect of over 45% in size
In short: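 Viability is assessed in parallel with the p53 reporter read: HCT-116 p53RE-bla cells receive compounds plus rat microsomes and NADPH (0.5 mg/mL final apiece), incubate 16 h at 37 C, and then CellTiter-Glo luminescence is recorded.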

[10] = p53 small molecule agonists, cell-based qHTS assay: qHTS cell viability counter screen (AID 1963581); also: nearly all actives have a fitted effect of over 45% in size
In short: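 p53RE-bla HCT-116 cells were exposed to compounds for 16 h at 37 C; after the beta-lactamase FRET read in the same wells, CellTiter-Glo was added and luminescence (intracellular ATP) read after 30 min at room temperature.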

[11] = p53 small molecule agonists, cell-based qHTS assay (AID 1963582; active = well fitted activation curve with a large enough effect in the signal ratio in the repeat runs, not every such curve was filed as active; the % refers to the signal ratio)
In short: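 p53RE-bla beta-lactamase reporter cells rested 5 h at 37 C/5% CO2, then received compounds in DMSO by pin transfer and were incubated 16 h at 37 C. LiveBLAzer B/G FRET substrate was loaded for 2 h at room temperature before fluorescence reading.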

[12] = target: 5-hydroxytryptamine receptor 2A (Homo sapiens) (UniProt P28223); assay: 5-hydroxytryptamine receptor 2A (HTR2A) small molecule agonists, cell-based qHTS assay (AID 1963587); also: nearly all actives have a fitted effect of over 30% in size
Sequence of 5-hydroxytryptamine receptor 2A (Homo sapiens) (P28223 whole entry, looked up): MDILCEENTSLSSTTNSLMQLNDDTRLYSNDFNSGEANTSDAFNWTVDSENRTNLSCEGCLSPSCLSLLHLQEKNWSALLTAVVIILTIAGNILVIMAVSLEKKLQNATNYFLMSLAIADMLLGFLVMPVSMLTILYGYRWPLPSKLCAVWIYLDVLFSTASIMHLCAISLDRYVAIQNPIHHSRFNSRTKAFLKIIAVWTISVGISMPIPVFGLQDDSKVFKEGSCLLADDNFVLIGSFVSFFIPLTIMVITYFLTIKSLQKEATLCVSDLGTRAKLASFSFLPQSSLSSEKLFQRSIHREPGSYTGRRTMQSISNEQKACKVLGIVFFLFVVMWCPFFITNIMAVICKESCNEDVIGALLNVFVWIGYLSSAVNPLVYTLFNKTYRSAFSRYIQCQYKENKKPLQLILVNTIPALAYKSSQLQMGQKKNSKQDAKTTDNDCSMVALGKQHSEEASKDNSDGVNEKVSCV
In short: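 CHO cells stably expressing human HTR2A, plated 18 h, loaded with calcium dye 1 h at 37 C. Agonist mode: compounds added and intracellular calcium fluorescence recorded kinetically for 2 min at 1 sec intervals.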

[13] = target: Muscarinic acetylcholine receptor M1 (Homo sapiens) (UniProt P11229); assay: Cholinergic receptor muscarinic 1 (CHRM1) small molecule antagonists, cell-based qHTS assay (AID 1963588); also: nearly all actives have a fitted effect of over 40% in size
Sequence of Muscarinic acetylcholine receptor M1 (Homo sapiens) (P11229 whole entry, looked up): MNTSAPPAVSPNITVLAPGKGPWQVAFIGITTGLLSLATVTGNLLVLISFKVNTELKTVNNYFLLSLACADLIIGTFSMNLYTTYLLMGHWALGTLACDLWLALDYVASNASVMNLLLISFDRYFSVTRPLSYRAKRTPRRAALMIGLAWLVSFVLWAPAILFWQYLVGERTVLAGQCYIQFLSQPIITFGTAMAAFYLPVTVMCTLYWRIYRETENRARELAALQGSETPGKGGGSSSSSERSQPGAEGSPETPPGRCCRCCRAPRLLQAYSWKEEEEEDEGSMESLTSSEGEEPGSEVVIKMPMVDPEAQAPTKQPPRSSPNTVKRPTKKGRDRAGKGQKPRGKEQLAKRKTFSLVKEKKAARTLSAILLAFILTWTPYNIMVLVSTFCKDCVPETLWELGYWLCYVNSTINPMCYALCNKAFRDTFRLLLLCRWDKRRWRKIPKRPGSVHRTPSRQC
In short: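 CHRM1-CHO calcium-flux assay, antagonist mode. Cells were seeded 18 h, dye-loaded 1 h at 37 C and given compound for 5 min at RT, then acetylcholine was added at 50nM. FDSS fluorescence was read 3 min; 15 concentrations, three runs.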

[14] = target: Muscarinic acetylcholine receptor M1 (Homo sapiens) (UniProt P11229); assay: Cholinergic receptor muscarinic 1 (CHRM1) small molecule agonists, cell-based qHTS assay (AID 1963589); also: nearly all actives have a fitted effect of over 35% in size
In short: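 CHO cells stably expressing human CHRM1, seeded 18 h at 37 C/5% CO2, dye-loaded 1 h at 37 C, then given compound in agonist mode; intracellular calcium fluorescence read kinetically at 1 s intervals. Fifteen concentrations, three independent runs.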

[15] = cAMP Responsive Elements (CRE) small molecule antagonists, cell-based qHTS assay (AID 1963591; active = well fitted inhibition curve with a large enough effect in the signal ratio in the repeat runs, not every such curve was filed as active; the % refers to the signal ratio)
In short: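 CRE-bla HEK293T cells were plated 18 h at 37 °C/5% CO2, pinned with compound in DMSO, then stimulated with NKH477 at 0.25 uM final for 3 h. LiveBLAzer B/G FRET substrate was added and plates incubated 2 h at room temperature.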

[16] = target: D(2) dopamine receptor (Homo sapiens) (UniProt P14416); assay: Dopamine D2 receptor (DRD2) small molecule agonists, cell-based qHTS assay (AID 1963594); also: nearly all actives have a fitted effect of over 35% in size
Sequence of D(2) dopamine receptor (Homo sapiens) (P14416 whole entry, looked up): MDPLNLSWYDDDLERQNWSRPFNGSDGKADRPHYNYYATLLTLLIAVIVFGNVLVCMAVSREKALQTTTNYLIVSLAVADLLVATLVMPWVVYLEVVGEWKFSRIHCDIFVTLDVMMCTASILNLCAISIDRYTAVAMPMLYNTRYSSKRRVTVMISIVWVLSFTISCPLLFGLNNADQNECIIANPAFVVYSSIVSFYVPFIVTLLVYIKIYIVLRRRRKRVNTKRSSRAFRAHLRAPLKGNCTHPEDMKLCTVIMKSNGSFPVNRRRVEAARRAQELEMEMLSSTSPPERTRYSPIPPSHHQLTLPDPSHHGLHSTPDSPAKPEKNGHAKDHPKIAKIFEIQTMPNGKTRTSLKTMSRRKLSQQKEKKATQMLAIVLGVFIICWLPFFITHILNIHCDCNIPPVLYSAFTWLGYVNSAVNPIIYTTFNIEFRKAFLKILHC
In short: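 HEK293 cells stably expressing human DRD2, pre-treated with PDE inhibitor Ro20-1724 (0.1 mM final) and compound 10 min at room temperature, then stimulated with NKH477 (200nM […]) for 30 min. cAMP read by HTRF (665/620 nm).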

[17] = target: D(2) dopamine receptor (Homo sapiens) (UniProt P14416); assay: Dopamine D2 receptor (DRD2) small molecule antagonists, cell-based qHTS assay (AID 1963595; active = well fitted inhibition curve with a large enough effect in the signal ratio in the repeat runs, with a control signal flat; the % refers to the signal ratio)
In short: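 In this cell-based antagonist screen, compounds act for 10 min at room temperature before a 30 min challenge with 12 nM quinpirole and 200 nM NKH477. cAMP is quantified by HTRF competition in DRD2-HEK293 cells containing 0.1 mM Ro20-1724.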

[18] = cAMP Responsive Elements (CRE) small molecule agonists, cell-based qHTS assay (AID 1963590)
In short: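 CRE-bla HEK 293T cells in DMEM with 10% dialyzed FBS, NEAA, pyruvate and 25 mM HEPES were plated 18 h at 37 C/5% CO2, then exposed to compounds in DMSO for 3 h before LiveBLAzer B/G FRET substrate addition.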

[19] = target: Beta-2 adrenergic receptor (Homo sapiens) (UniProt P07550); assay: Adrenergic beta2 receptor (ADRB2) small molecule antagonists, cell-based qHTS assay (AID 1963592); also: series mostly up to about 92 µM; nearly all actives have a fitted effect of over 50% in size
Sequence of Beta-2 adrenergic receptor (Homo sapiens) (P07550 whole entry, looked up): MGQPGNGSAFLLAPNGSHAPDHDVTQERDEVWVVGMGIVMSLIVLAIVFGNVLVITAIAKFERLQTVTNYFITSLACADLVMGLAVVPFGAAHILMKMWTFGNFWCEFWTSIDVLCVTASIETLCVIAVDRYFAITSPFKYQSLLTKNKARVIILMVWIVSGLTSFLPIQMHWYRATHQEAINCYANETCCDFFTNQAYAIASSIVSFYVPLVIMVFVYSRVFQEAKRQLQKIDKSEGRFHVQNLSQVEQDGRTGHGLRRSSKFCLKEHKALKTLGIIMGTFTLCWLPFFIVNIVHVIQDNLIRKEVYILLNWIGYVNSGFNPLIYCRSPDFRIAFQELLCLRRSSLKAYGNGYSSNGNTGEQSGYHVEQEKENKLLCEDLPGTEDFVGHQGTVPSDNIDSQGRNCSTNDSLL
In short: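 Cells (CHO, stable ADRB2 overexpression) incubated 18-20hr at 37C; compounds added from DMSO; agonist mix (1nM isoproterenol, 100uM IBMX, 25uM Ro-20-1724) added; 0.5hr RT; d2-cAMP and anti-cAMP-cryptate added; 1hr RT; 665/615 nm read.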

[20] = target: Beta-2 adrenergic receptor (Homo sapiens) (UniProt P07550); assay: Adrenergic beta2 receptor (ADRB2) small molecule agonists, cell-based qHTS assay (AID 1963593);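 also: CHO cells stably overexpressing human ADRB2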
In short: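 CHO cells stably over-expressing ADRB2 were plated overnight at 37C, then dosed with compounds plus a stimulation mix containing 100uM IBMX and 25uM Ro-20-1724 for 0.5hr at room temperature. cAMP was measured by HTRF competition, 1hr.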

Measured: Potency

Cn1c(N)c(N=O)c(=O)n(C)c1=O
not listed: [18] | [19] | [20]
inactive: all other assays above

CCCCCCCCCCc1ccccc1
not listed: [16] | [20]
inactive: all other assays above

CC(=O)Nc1ccc(S(N)(=O)=O)cc1
not listed: [16] | [20]
inactive: all other assays above

Brc1ccc(-c2ccccc2)cc1
not listed: [15]
inactive: all other assays above

COc1ccc(C(=O)N2CCN(CC(=O)N3CCOCC3)CC2)cc1
not listed: [12]
inactive: all other assays above

C[C@H]1O[C@H](O[C@H]2[C@H](O)[C@@H](O)[C@@H](O[C@H]3[C@H](O)[C@@H](O)[C@H](O)O[C@@H]3CO)O[C@@H]2CO)[C@H](O)[C@@H](O)[C@@H]1N[C@H]1C=C(CO)[C@@H](O)[C@H](O)[C@H]1O
not listed: [12] | [13] | [14]
inactive: all other assays above

CCC(=O)Nc1ccc(O)cc1
not listed: [12] | [20]
inactive: all other assays above
